# Source: PubChem BioAssay (National Center for Advancing Translational Sciences (NCATS))
# An excerpt weighted towards active compounds, which were near 5.7% of everything screened.
# ATXN2 expr inh: reduces ATXN2 reporter expression in HEK-293 cells | HEK-293 ATXN2-luciferase reporter, luminescence, 24 h | Potency, µM (series often up to 57 µM), for inactives: at the top dose activity change, negative = inhibition, most hits filed as inhibitors | 360,000 compounds, 0.72% hits; also: potency is read from the fitted curve at half-maximal effect; % is scaled to controls: 0 for no effect and ±100 for the full control effect; nearly all actives have a fitted effect of over 55% in size
#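 qHTS (up to 57 uM final) was run with 24 h compound exposure of reporter cells at 37 °C. Each well was multiplexed: SteadyGlo luminescence measured ATXN2-luciferase expression after a fluorogenic Gly-Phe-AFC viability readout (25 uM final).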
# TGFb SMAD3 inh: inhibitors of TGF-b signaling; 410,000 compounds, 1.2% hits; Potency, µM (series often up to 46.1 µM), for inactives: top-dose activity, negative = inhibition, actives largely listed as inhibitors; HepG2 CAGA-GFP TGF-b/SMAD3 reporter, GFP fluorescence, 18 h; TGF-beta stimulated, 500 pg/mL final; AID 588855; also: potency is read from the fitted curve at half-maximal effect; % is scaled to controls: 0 for no effect and ±100 for the full control effect; nearly all actives have a fitted effect of over 65% in size
#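 Per well, imaged GFP fluorescence of HEPG2 CAGA-GFP cells gives the signal; cells get compound, then TGF-beta (500 pg/mL final), 18 h at 37 degrees C; %Activity versus -TGF-beta and +DMSO controls.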
# ATXN viability: viability counter-screen for ATXN expression inhibitors; S2 cells (HEK-293 line with an ATXN2-luciferase reporter) viability, CellTiter-Fluor protease fluorescence, 24 h; Potency, µM (series often up to 56.7 µM), actives largely listed as cytotoxic; 400,000 compounds, 0.49% hits; AID 651635; also: potency is read from the fitted curve at half-maximal effect; nearly all actives have a fitted effect of over 40% in size
# IL-1B inflam inh: inflammasome signaling inhibition, IL-1 beta readout | activity change, % at 57.5 µM | 360,000 compounds, 4.7% hits | THP-1 LPS/ATP IL-1B secretion, AlphaLISA, 16 h; stronger effect = lower value | AID 743279; in the data active = activity change below about -50%; inconclusive = mostly about -30% to -49%; also: % is scaled to controls: 0 for no effect and ±100 for the full control effect
#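 Secreted IL-1B measured by AlphaLISA bead assay after 16 h compound exposure of THP-1 cells; compounds (final up to 57.5 uM) added 1 h before LPS (250 ng/mL) and ATP (1.25 mM) stimulation; lower signal means less secretion.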
# HepG2 tox: kills HepG2 cells in TGF-b inhibitor counter-screen. HepG2 CAGA-GFP viability, ATP luminescence, 18 h. AID 588856. Potency, µM (top dose mostly 46.1 µM), for inactives: top-dose activity change, negative = cytotoxicity, most hits filed as cytotoxic. 410,000 compounds, 0.76% hits; also: potency is read from the fitted curve at half-maximal effect
#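 HepG2 CAGA-GFP cells (1000/well, DMEM with 1% FBS) received compound, then TGF-beta at 500 pg/mL final, and were incubated 18 hours at 37 degrees C. Viability was read by CellTiter-Glo luminescence. Media-only wells were set as complete cell-killing and DMSO as no toxicity.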
# The depositor's hits bear a star; i = inactive; ? = inconclusive; / = not tested or not shown; [ ] = another dose, or the depositor's remark. Unless noted, calls follow the shape of the dose curve; as a rule, active = well fitted curve in the direction sought with a large enough effect; inconclusive = small, poorly fitted or top-dose-only effect, or another doubt; inactive = no such curve, though single readings can be large; an effect the other way counts as inactive or inconclusive.
SMILES,ATXN2 expr inh,TGFb SMAD3 inh,ATXN viability,IL-1B inflam inh,HepG2 tox
O=C(NCC(c1ccco1)N1CCCCC1)c1ccc([N+](=O)[O-])s1 (stereo unspecified),?,15.8µM*,i,-15.5,-62.7%
COc1cc(-c2nc3ccc(N4CCN(C)CC4)cc3[nH]2)cc(OC)c1OC,110.8%,-14.7%,i,-51.8*,-4.3%
C/C(=N\OCC(=O)Nc1ccc(OC(F)(F)F)cc1)c1ccc2c(c1)OCCO2,-10.5%,-25.9%,i,-69.4*,-20.2%
O=[N+]([O-])c1cc(S(=O)(=O)N2CCCCCC2)ccc1Cl,-5.0%[11.3 µM],-0.3%,/,-103.5*,-2.9%
Cc1nnc(C)n1/N=C/c1cc2ccccc2nc1Cl,-4.8%,15.5%,i,91.8,3.8%
O=C(CSc1ccccn1)Nc1nc2ccccc2s1,98.2%,-21.8%,i,-5.8,3.8%
Cc1ccc(Sc2cc(C(=O)NCCN(C)C)c3ccccc3n2)cc1,/,-9.3%,i,-29.1,-41.8%
CCOC(=O)C(CC)(CC)C(=O)/C=C/c1ccc(Br)cc1,-37.8%,-1.2%,i,-103.5*,-17.1%
CC(=O)/C=C/c1ccc2c(c1)S(=O)(=O)N(C1CCCC1)[C@H]2CC(C)=O,/,7.08µM*,/,/,10µM*
Nc1nc(NCc2cccc(Cl)c2)c2[nH]cnc2n1,/,-20.4%,/,/,-29.3%
CCc1cccc(NC(=O)Cn2nc(C)c3sc4ccccc4c3c2=O)c1,9.9%,16.1%,i,/,-10.0%
O=C(NCCc1cccc(Cl)c1)c1ccc(Cl)c([N+](=O)[O-])c1,-5.4%,-26.3%,i,-97.7*,-1.6%
CC1CCCN(C(=O)COc2ccc(NC(=O)c3cccs3)cc2)C1 (stereo unspecified),3.1%,1.7%,i,-56.5*,-4.6%
O=C(NCC1COc2ccccc2O1)c1ccc(Br)s1 (stereo unspecified),12.6%,-1.1%,i,-71.8*,-14.8%
NC(=O)Cn1c(=O)n(-c2ccc(F)c(Cl)c2)c(=O)c2sc3ccccc3c21,0.8%,-25.1%,i,/,-5.7%
CCOC(=O)C1CCCN(C(=O)COc2ccc(S(=O)(=O)N3CCOCC3)cc2)C1 (stereo unspecified),-0.8%,-8.3%,i,-74.7*,-17.9%
COc1cccc(CN2CCN(S(=O)(=O)c3ccc(Cl)s3)CC2)c1,-8.8%,-8.3%,i,-50.6*,-2.6%
CCOC(=O)c1cc(OC(=O)c2ccc(C)cc2)n(-c2ccccc2)n1,52.1%,-16.5%,i,/,-48.5%
Cc1ccc(C(=O)Nc2c3c(nn2C(C)(C)C)CS(=O)(=O)C3)cc1[N+](=O)[O-],7.1%,-1.6%,i,-20.8,-7.6%
Cn1c(=O)cc(SCC(=O)N2CCN(c3ccccn3)CC2)c2ccccc21,27.8%,-1.7%,i,-50.2*,-21.5%
CC(C)CN(C(=O)COC(=O)c1cc2ccccc2cc1O)c1c(N)n(Cc2ccccc2)c(=O)[nH]c1=O,-1.6%,-13.5%,i,-54.4*,-15.4%
COc1ccc(NC(=O)c2cc(C3CC3)nc3c2c(C)nn3-c2ccc(C)cc2)cc1OC,4.8%,?,i,/,-7.5%
CCCCCCN(C(=O)CCCN1C(=O)NC(c2ccc([N+](=O)[O-])cc2)C(C(=O)OCc2ccccc2)=C1C)C(C)C(=O)NCCCC (stereo unspecified),-10.1%,-25.7%,?,-63.4*,-10.4%
O=C(c1cccc(Cl)c1Cl)N(Cc1ccco1)Cc1cccs1,/,?,/,/,-27.7%
CN(C)C/C=C/C(O)(c1ccccc1)c1ccccc1,-2.0%,-11.5%,i,-19.7,-0.5%
O=c1cnnc(N/N=C/c2ccccn2)[nH]1,1.78µM*,-29.8%,?,186.8,-24.2%
COc1ccc(C(CC(=O)Nc2ccc(OC)c(OC)c2)N2Cc3ccccc3C2=O)cc1 (stereo unspecified),/,?,/,/,-10.7%
CCOc1ccc(/C=C/c2nc3ccccc3n2S(=O)(=O)c2cccc(Cl)c2)cc1,/,30.8%,/,/,-35.7%
CCOC(=O)c1cc2c(=O)n3ccccc3nc2n(CCCOC)c1=NC(=O)c1cc2ccccc2o1,-3.5%,-0.4%,i,/,2.5%
